# About 79,000 compounds went through this panel and 15% of them were active in at least one assay; those are over-represented in the sample as a whole. A number with no mark means an inactive call. Active and inactive are the calls of the source. Rule as the data show it: active = growth inhibition above about 70%; inactive = the rest.
# Key:
# [1] = NCI Yeast Anticancer Drug Screen. Data for the rad50 strain (AID 155);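 also: 0% = growth of vehicle-only cultures of the same strain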; settings: S. cerevisiae rad50 strain growth inhibition, stronger effect = higher value
# In short: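 Cells are treated with compound, grown, and their growth is then scored against vehicle-only cultures of the same repair-deficient yeast strain.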
# [2] = NCI Yeast Anticancer Drug Screen. Data for the mec2-1 strain (AID 157); settings: S. cerevisiae mec2-1 strain, stronger effect = higher value
# In short: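 Each compound was tested on mec2-1 yeast, a strain altered in DNA damage repair or cell cycle control. Growth inhibition is reported relative to vehicle.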
# [3] = NCI Yeast Anticancer Drug Screen. Data for the sgs1 mgt1 strain (AID 161);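 also: 0% = growth of cultures given vehicle only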; settings: S. cerevisiae sgs1 mgt1 strain, stronger effect = higher value
# In short: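 Genetically altered yeast, compound exposure, growth inhibition relative to vehicle.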
# [4] = NCI Yeast Anticancer Drug Screen. Data for the cln2 rad14 strain (AID 165);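 also: 0% = growth equal to vehicle treated cultures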; settings: S. cerevisiae cln2 rad14 strain, stronger effect = higher value
# In short: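 Test compounds were added to cln2 rad14 yeast cultures; inhibition of growth was then determined by comparison with vehicle treatment.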
# [5] = NCI Yeast Anticancer Drug Screen. Data for the bub3 strain (AID 167); settings: S. cerevisiae bub3 mutant strain, stronger effect = higher value
# In short: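 Part of a panel of yeast mutants defective in DNA damage repair or cell cycle regulation. Each strain is grown with compound, and inhibition is calculated relative to solvent-treated cultures.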
# [6] = NCI Yeast Anticancer Drug Screen. Data for the mlh1 rad18 strain (AID 175); settings: S. cerevisiae mlh1 rad18 strain growth inhibition, stronger effect = higher value
# In short: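 Inhibition values reflect reduced growth of mutant yeast versus vehicle-treated controls following compound exposure; the mutations affect DNA damage repair.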
# [7] = at 5.0 µM (retest, dose inferred, filed as 0.5)
# [8] = at 50.0 µM (retest, dose inferred, filed as 5.0)
Structure (SMILES),"growth inhibition [1, 7]","growth inhibition [1, 8]",growth inhibition ([1]; at 50.0 µM),"growth inhibition [2, 7]","growth inhibition [2, 8]",growth inhibition ([2]; at 50.0 µM),"growth inhibition [3, 7]","growth inhibition [3, 8]",growth inhibition ([3]; at 50.0 µM),"growth inhibition [4, 7]","growth inhibition [4, 8]",growth inhibition ([4]; at 50.0 µM),"growth inhibition [5, 7]","growth inhibition [5, 8]",growth inhibition ([5]; at 50.0 µM),"growth inhibition [6, 7]","growth inhibition [6, 8]",growth inhibition ([6]; at 50.0 µM)
O=C1OC(c2cccc(Cl)c2)=N/C1=C\C=C/c1ccccc1,-3%,-10%,14.1%,-27%,-15%,-7.9%,-8%,1%,17.6%,19%,21%,11.8%,-1%,-10%,11.9%,-16%,-39%,3.9%
O=[N+]([O-])c1ccc(-c2ccccc2Cl)c([N+](=O)[O-])c1,2%,95% (active),95.8% (active),-7%,92% (active),95.7% (active),6%,96% (active),91.2% (active),-8%,83% (active),80.1% (active),-6%,93% (active),95.8% (active),5%,97% (active),93.7% (active)
CCCC(=O)Oc1ccc(-c2ccccc2)cc1Br,2%,83% (active),96.5% (active),2%,86% (active),91.5% (active),4%,81% (active),94.5% (active),6%,84% (active),86.7% (active),18%,77% (active),91.1% (active),-1%,73% (active),95.9% (active)
COc1ccccc1OCC(COC(=O)Nc1ccc(C)cc1)OC(=O)Nc1ccc(C)cc1 (configuration not stated),2%,2%,88.4% (active),-5%,-5%,82.4% (active),-18%,-18%,85.2% (active),-2%,-2%,78.6% (active),-1%,-1%,85% (active),-1%,-1%,78.7% (active)
CC(=O)/C(=C/n1c(=S)[nH]c2ccc([N+](=O)[O-])cc21)C(=O)Nc1ccc(Cl)cc1,1%,-1%,10.9%,-9%,2%,6.75%,0%,-5%,16.7%,-21%,-17%,46.4%,-4%,-2%,15.6%,1%,-2%,22.3%
Cc1cc(Cl)n2c(nc3ccccc32)c1C#N,13%,90% (active),98.2% (active),23%,97% (active),98.5% (active),16%,94% (active),99% (active),2%,89% (active),96.8% (active),18%,92% (active),98% (active),28%,94% (active),98.3% (active)
C1=c2ccccc2=C2C(=C(c3ccccc3)C(c3ccccc3)=NN2c2ccccc2)S1,-25%,-9%,-14.2%,0%,-17%,-18.6%,-13%,-22%,-18.8%,-22%,-13%,5.9%,-4%,2%,-5.35%,-1%,-32%,-2.55%
CCS(=O)(=O)c1ccc(NC(=O)OC2CC(C)CCC2C(C)C)cc1 (configuration not stated),14%,90% (active),90.5% (active),18%,94% (active),91.6% (active),15%,91% (active),89.5% (active),12%,91% (active),86.7% (active),11%,94% (active),90.8% (active),20%,92% (active),92.1% (active)
O=C(O)c1ccccc1SC(Sc1ccccc1C(=O)O)c1cccc(Cl)c1,8%,92% (active),88% (active),7%,97% (active),80% (active),22%,99% (active),97% (active),-1%,87% (active),90% (active),9%,97% (active),81.5% (active),15%,97% (active),98% (active)
COc1ccc(C(C)c2cc3c(cc2O)OCO3)cc1 (configuration not stated),7%,99% (active),98.5% (active),-8%,48%,98.7% (active),-3%,56%,98.8% (active),-23%,58%,97.1% (active),-22%,76% (active),98.5% (active),7%,97% (active),98% (active)
Cc1ccsc1C(=S)Nc1ccc(Cl)c(/C=N/OC(C)C)c1,4%,15%,32%,9%,14%,19.9%,7%,31%,21.6%,2%,17%,44.8%,13%,43%,23.1%,12%,14%,55.2%
O=C(O)C(O)C(O)C(OC1OC(CO)C(O)C(O)C1O)C(O)CO.[Br][Pt].[NH-]C1CCCCC1[NH-] (configuration not stated),50%,97% (active),67.8%,65%,88% (active),62.9%,89% (active),99% (active),89.5% (active),24%,72% (active),72% (active),79% (active),97% (active),83.6% (active),69%,98% (active),56%
Cc1ccc2sc(=S)sc2c1,-2%,32%,59.5%,-3%,53%,25.4%,-2%,40%,40.4%,0%,77% (active),74.2% (active),7%,65%,95.3% (active),-19%,69%,72.3% (active)
Cc1ccc(N2CCN(c3c(N)cncc3Br)CC2)cc1,-4%,-4%,94% (active),6%,14%,97.3% (active),0%,18%,92.8% (active),0%,-15%,46.5%,19%,71% (active),96% (active),-4%,-1%,90.8% (active)
CC(Nc1cc(Cl)cc(Cl)c1)c1ccncc1 (configuration not stated),1%,98% (active),37.2%,-26%,98% (active),56.4%,-31%,91% (active),43%,22%,98% (active),22%,-59%,99% (active),43.5%,-10%,98% (active),42.5%
OC(CC(CC(O)(C(F)(F)Cl)C(F)(F)Cl)=NNc1ccccc1)(C(F)(F)Cl)C(F)(F)Cl,87% (active),99% (active),99% (active),91% (active),99% (active),99.2% (active),79% (active),98% (active),99.3% (active),83% (active),99% (active),99.2% (active),52%,99% (active),99% (active),93% (active),99% (active),99% (active)
O=C(Nc1ccc(Br)cc1)c1c(-c2ccccc2)c2ccc(O)cc2oc1=O,0%,96% (active),96.3% (active),-9%,97% (active),95.5% (active),-5%,93% (active),98.6% (active),-7%,95% (active),94% (active),-10%,96% (active),97.2% (active),-3%,96% (active),98.4% (active)
Cc1ccc(C2CC(c3cccc([N+](=O)[O-])c3)=Nc3ccccc3S2)cc1 (configuration not stated),0%,19%,57.5%,0%,31%,15.9%,-1%,46%,57.3%,-6%,-4%,36.4%,11%,78% (active),88% (active),2%,29%,60.8%
Cc1[nH]c2ccccc2c1-c1ccccc1,-126%,98% (active),99.5% (active),-48%,99% (active),99.6% (active),-65%,98% (active),99.5% (active),-53%,99% (active),99% (active),-62%,98% (active),99.4% (active),-122%,98% (active),99.5% (active)

# — PubChem BioAssay (NCI)
